Experimental data as given in PubChem BioAssay (NCATS).
Inconclusive results are not listed. Values without a mark were called inactive. The source made the active and inactive calls. The call rests on the fitted dose curve; in most records, active means well fitted inhibition curve with a large enough effect; inconclusive means small, poorly fitted or top-dose-only effect; inactive means flat fitted curve, though single readings scatter.

Test system: Zika virus NS2B-NS3 protease
Assay: Primary screen GU AMC qHTS for Zika virus inhibitors (AID 1347154);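 further: 0% = no-inhibitor control and -100% = no-enzyme control; nearly all actives have a fitted effect of over 70% in size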
Details: Zika NS2B-NS3 unlinked protease, AMC fluorogenic substrate; series mostly up to 54.1 µM; activity change, negative = inhibition: at the top concentration
Procedure, shortened: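 Unlinked Zika NS2B hydrophilic domain/NS3 protease domain noncovalent complex (25 nM final) in 10 mM Tris-HCl pH 8.0, 0.01% Tween 20, with AMC peptide substrate. Fluorescence (ex 340, em 450 nm) change over 15 min, room temperature; percent inhibition fitted to 4-parameter Hill equation.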

| SMILES | activity change, negative = inhibition | Potency |
| --- | --- | --- |
| CC(CCc1ccc2c(c1)OCO2)NN (stereo unspecified) | -0.245% | – |
| Clc1ccc2c(c1)Nc1ccccc1S2 | -6.51% | – |
| Nc1c[n+](N2CCOCC2)no1 | – | inactive |
| CC(=O)c1cc2ccccc2s1 | 1.39% | – |
| Nc1ncnc2nc[nH]c12 | -3.53% | – |
| COc1ccc(CCC(C)=O)cc1 | -1.73% | – |
| CCS(=O)(=O)c1ccc(OC)c(C(=O)OC)c1 | 1.28% | – |
| Cc1cccc(C)c1NC(=O)c1cc(S(N)(=O)=O)c(Cl)cc1O | -3.99% | – |
| CC(C)(Oc1ccc(Cl)cc1)C(=O)OCCCOC(=O)C(C)(C)Oc1ccc(Cl)cc1 | -10.9% | – |
| Cc1cccc(C)c1NC(=O)c1ccc(N)cc1 | 0.553% | – |
| N#CC1(c2ccc(F)cc2)CCC(=O)CC1 | 5.53% | – |
| Nc1nc2ccccc2n1Cc1ccc(F)cc1 | 3.02% | – |
| COc1ccc(-n2nc(CCC(=O)N(C)O)cc2-c2ccc(Cl)cc2)cc1 | -1.87% | – |
| CSCC[C@H](NC(=O)[C@H](Cc1c[nH]c2ccccc12)NC(=O)CCNC(=O)OC(C)(C)C)C(=O)N[C@@H](CC(=O)O)C(=O)N[C@@H](Cc1ccccc1)C(N)=O | 1.66% | – |
| CN(CC1(C)CCCO1)S(=O)(=O)c1ccc(Cl)c(S(N)(=O)=O)c1 (stereo unspecified) | -2.25% | – |
| CCCCCCCCCCCCCCCC[n+]1ccccc1 | -15.7% | – |
| CCOC(=O)N1CCC(Nc2ccc(Cl)cc2N)CC1 | -18.6% | – |
| COC(=O)c1ccc(NC(C)=O)cc1OC | -4.41% | – |
| O=C(OCC(O)CO)c1ccccc1Nc1ccnc2c(C(F)(F)F)cccc12 (stereo unspecified) | -9.45% | – |
| CC[N+]1(CC)CCC(=C(c2ccccc2)c2ccccc2)C1C (stereo unspecified) | -0.848% | – |
| CN=C(N)NC(=O)Nc1c(C)cccc1C | -6.62% | – |
